In PubChem BioAssay (NCI):
The panel holds about 83,000 compounds, 20% with a hit somewhere; the sample as a whole holds those more often.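 Treatment: one concentration, 48 hours, 96-well format. Scoring: percent growth, with anything below 10 considered active.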 Calls of active or inactive are those of the source.

What was measured:
Test in all cases: NCI-60 one-dose screen, 48 h (100 = growth as untreated, 0 = no growth, -100 = all killed)
Conditions in all cases: 10 µM unless noted
[1] = test system: T-47D breast
[2] = test system: BT-549 breast
[3] = test system: MDA-MB-435 melanoma
[4] = test system: SW-620 colon
[5] = test system: MCF7 breast
[6] = test system: HCT-116 colon
[7] = test system: HCC-2998 colon
[8] = test system: KM12 colon

Measured: growth

FC(F)(F)c1[nH]ncc1-c1nc2ccc3n[nH]c(C#Cc4cccnc4)c3c2c2c1CCCC2
inactive: [1] 48.8% | [2] 10.3% | [3] 47.8% | [4] 19.2% | [5] 33.9% | [7] 50.4% | [8] 22.7%
active: [6] 9.04%

COC[C@H](C)n1c(C2CCOCC2)nc2cnc3cc(-c4c(C)noc4C)c(OC)cc3c21
inactive: [1] 37.9% | [2] 69.2% | [3] 44.5% | [4] 64.3% | [5] 22.5% | [6] 46.8% | [7] 56.6% | [8] 54%

COc1cccc(-c2nc3sccn3c2-c2ccnc(NCCCNS(=O)(=O)c3cccc(F)c3)c2)c1
active: [1] -8.47% | [2] 6.32%
inactive: [3] 12.2% | [4] 50% | [5] 24.8% | [6] 20.8% | [7] 64.7% | [8] 23.2%

Cn1c(=O)c2c(nc3n(-c4ccc(Cl)cc4Cl)c(Sc4nc(-c5ccccc5)c(C#N)c(=O)[nH]4)cn23)n(C)c1=O
inactive: [1] 11.3% | [2] 72.6% | [3] 69.1% | [4] 30% | [5] 52.1% | [6] 18.6% | [7] 78.3% | [8] 84.9%

CCOC(=O)n1cc(-c2nonc2-c2cn(C)c3ncccc23)c2cc(F)ccc21
inactive: [1] 10.4% | [2] 93.1% | [3] 94.7% | [4] 89.5% | [5] 27.2% | [6] 69.5% | [7] 86.4% | [8] 73.5%

CSc1nc2c(c(=O)[nH]1)C1(C(=O)Nc3ccccc31)c1c(nc(SC)[nH]c1=O)N2
inactive: [1] 111% | [2] 107% | [3] 104% | [4] 99.1% | [5] 102% | [6] 106% | [7] 104% | [8] 103%

COc1cccc(-c2nn(C(C)(C)C)cc2-c2ccnc(NCCCNS(=O)(=O)c3cccc4ccccc34)c2)c1
inactive: [1] 102% | [2] 108% | [3] 102% | [4] 106% | [5] 98.6% | [6] 98.7% | [7] 114% | [8] 99.5%

O=C(O)c1c(=O)cccc2ssc12
inactive: [2] 20.2% | [3] 23.3% | [7] 13.5%
active: [1] -43% | [4] -34.4% | [5] -17% | [6] 2.36% | [8] 3.59%

O=[N+]([O-])c1ccc(Nc2nc(NCCN3CCOCC3)ncc2[N+](=O)[O-])cc1
inactive: [1] 100% | [2] 89% | [3] 97.8% | [4] 89.1% | [5] 79.8% | [6] 88.1% | [7] 93.4% | [8] 99%

Cc1cc(Nc2ccc(C)c(Cl)c2)n2nc(C(F)(F)F)nc2n1
inactive: [2] 69.6% | [3] 34.5% | [4] 40.6% | [5] 77.9% | [6] 18.5% | [7] 74.5% | [8] 62%
active: [1] -0.705%

N#CCCN=Nc1c(O)[nH]c2ccc(F)cc12
inactive: [1] 96.4% | [2] 108% | [3] 96.6% | [4] 98.3% | [5] 93.9% | [6] 95.1% | [7] 97.9% | [8] 101%

COc1ccc(-c2nc3ccc(-c4nc5ccc(N6CCN(c7ccc(F)cc7)CC6)cc5[nH]4)cc3[nH]2)cc1OC
inactive: [1] 43.8% | [2] 76.3% | [3] 90.1% | [4] 46.5% | [6] 11.2% | [7] 95.1% | [8] 95%
active: [5] 9.99%

CCC(=O)c1ccc(Cl)s1
inactive: [1] 105% | [2] 90.5% | [3] 114% | [4] 104% | [5] 97.8% | [6] 101% | [7] 102% | [8] 107%

O=C1Nc2ccc(Br)cc2C12Oc1ccccc1C1CC(c3ccc(F)cc3)=NN12 (configuration not stated)
inactive: [1] 85.9% | [2] 91.8% | [3] 99.8% | [4] 99% | [5] 83.5% | [6] 92.3% | [7] 97.8% | [8] 86.3%

CS(=O)(=O)c1ccc(-n2nc(-c3ccc(Br)cc3)c3ccccc3c2=O)cc1
inactive: [1] 86.5% | [2] 91.1% | [3] 103% | [4] 104% | [5] 85.9% | [6] 96.7% | [7] 98% | [8] 102%

CC[N+](CC)=c1sc2c(s1)C(c1ccc(Cl)cc1)Oc1ccc(Cl)cc1-2 (configuration not stated)
active: [1] -2.38% | [2] 4.07% | [3] 2.5% | [4] 2.29% | [5] 4.58% | [6] 6.48% | [7] -15.1% | [8] -28.8%

CCN(CC)c1ccc(/C=N\NC(=O)/C=C/C=C/c2ccc3c(c2)OCO3)c(O)c1
inactive: [1] 26.3% | [2] 51.8% | [3] 48.9% | [4] 32.3% | [5] 19.5% | [7] 54% | [8] 30.2%
active: [6] 7.86%

O=C(Cc1ccc(/C=C/C(=O)c2ncc[nH]2)cc1)Nc1ccc(F)cc1
active: [4] 4.06% | [8] 8.05%
inactive: [1] 19.3% | [2] 22.4% | [3] 32.6% | [5] 11.3% | [6] 26.8% | [7] 79.7%

Cc1ncc(C(=O)Nc2ccc(CN3CCN(C)CC3)c(C(F)(F)F)c2)cc1C#Cc1cnc2cccnn12
inactive: [1] 40% | [7] 11.1%
active: [2] -10.8% | [3] -54.1% | [4] -5.14% | [5] 2.92% | [6] 0.541% | [8] -0.978%

CC(C)(O)c1cn(CCCCN2C(=O)C(=O)c3ccccc32)nn1
inactive: [1] 99.5% | [2] 110% | [3] 101% | [4] 99.6% | [5] 93.9% | [6] 101% | [7] 103% | [8] 101%

CC1C(/C=N/Nc2ccccc2)C(C#N)(C#N)C1(C#N)C#N (configuration not stated)
inactive: [1] 79.3% | [2] 77.4% | [3] 62.5% | [4] 60.2% | [5] 82.4% | [6] 67.3% | [7] 86% | [8] 62.5%

COc1ccc(-n2nc(C)c3c(Nc4ccc(NC(=O)Nc5cccc(C(F)(F)F)c5)cc4)ncnc32)cc1
inactive: [2] 25.2% | [4] 12.4% | [7] 14.1%
active: [1] -13.9% | [3] 6.96% | [5] 2.15% | [6] 1.52% | [8] 2.78%

COc1ccc(-c2cc(C(=O)N=Nc3c(O)[nH]c4ccc(Br)cc34)no2)cc1
inactive: [1] 93.6% | [2] 107% | [3] 101% | [4] 93.7% | [5] 94.1% | [6] 91.6% | [7] 104% | [8] 100%

NS(=O)(=O)c1ccc(CN=C2NC(=O)S/C2=C\c2ccc(Br)cc2)cc1
inactive: [1] 99.2% | [2] 103% | [3] 101% | [4] 97.9% | [5] 93.5% | [6] 94.7% | [7] 107% | [8] 109%

CC1=NN(c2nc(-c3ccc(Cl)cc3)c(C#N)c(N3CCOCC3)n2)C(=O)C1
inactive: [1] 93.3% | [2] 66.1% | [3] 87.8% | [4] 85.2% | [5] 94.4% | [6] 94.3% | [7] 98.5% | [8] 99.7%

O=C(COc1cccc(/C=C2\COc3ccc(Cl)cc3C2=O)c1)c1ccc(Cl)cc1
active: [5] 0.286%
inactive: [1] 71.9% | [2] 84.7% | [3] 91.2% | [4] 51% | [6] 31.1% | [7] 129% | [8] 77.1%

C#CCOc1ccc2ncnc(NCc3cccc(NC(=O)CCl)c3)c2c1
inactive: [1] 33.2% [8.25 µM] | [2] 46.6% [8.25 µM] | [3] 53.4% [8.25 µM] | [4] 19.9% [8.25 µM] | [5] 15.5% [8.25 µM] | [6] 14.6% [8.25 µM] | [7] 99.7% [8.25 µM] | [8] 59.7% [8.25 µM]

Cc1nc2ccccc2n1C(=O)C[C@@H]1NC(=S)NC1=O
inactive: [1] 96.7% | [2] 95.5% | [3] 97.8% | [4] 99.4% | [5] 93.9% | [6] 92.5% | [7] 102% | [8] 102%

Cc1oc(-c2ccc(Cl)cc2Cl)cc1C(=O)Nc1nccs1
inactive: [1] 70.3% | [2] 107% | [3] 100% | [4] 94.4% | [5] 60.8% | [6] 67.2% | [7] 109% | [8] 98.7%
